Records with an inconclusive call do not appear. Calls of active or inactive are those of the source. Unless noted, calls follow the shape of the full dose curve.

Among the data in PubChem BioAssay (NCATS) are Potency, outcome and activity change, negative = inhibition values, retold here.

Assay [1] is described as follows: qHTS for Inhibitors of the Functional Ribonucleoprotein Complex (vRNP) of Lassa (LASV) Arenavirus: LASV Primary Screen - GLuc reporter signal (AID 1347082; calls by dose curve; tested in HEK293 reporter line; also: nearly all actives have a fitted effect of over 60% in size; also: potency is read from the fitted curve at half-maximal effect; as to activity change, negative = inhibition: % is scaled to controls: 0 for no effect and ±100 for the full control effect). In general terms: In qHTS, concentration-response curves come from the screen itself.
A short description of assay [2]: qHTS for Inhibitors of the Functional Ribonucleoprotein Complex (vRNP) of Lassa (LASV) Arenavirus: Viability assay - alamar blue signal for LASV Primary Screen (AID 1347083; calls by dose curve; tested in HEK293 reporter line; also: nearly all actives have a fitted effect of over 80% in size; also: potency is read from the fitted curve at half-maximal effect).
The target of assay [3] is Nucleoprotein (Lymphocytic choriomeningitis virus (strain Armstrong)) (UniProt P09992). The assay can be described thus: qHTS for Inhibitors of the Functional Ribonucleoprotein Complex (vRNP) of Lymphocytic Choriomeningitis Arenaviruses (LCMV): LCMV Primary Screen - GLuc reporter signal (AID 1347086). Also: nearly all actives have a fitted effect of over 70% in size. Also: potency is read from the fitted curve at half-maximal effect. As to activity change, negative = inhibition: % is scaled to controls: 0 for no effect and ±100 for the full control effect.
Sequence of Nucleoprotein (Lymphocytic choriomeningitis virus (strain Armstrong)) (P09992 whole entry, looked up): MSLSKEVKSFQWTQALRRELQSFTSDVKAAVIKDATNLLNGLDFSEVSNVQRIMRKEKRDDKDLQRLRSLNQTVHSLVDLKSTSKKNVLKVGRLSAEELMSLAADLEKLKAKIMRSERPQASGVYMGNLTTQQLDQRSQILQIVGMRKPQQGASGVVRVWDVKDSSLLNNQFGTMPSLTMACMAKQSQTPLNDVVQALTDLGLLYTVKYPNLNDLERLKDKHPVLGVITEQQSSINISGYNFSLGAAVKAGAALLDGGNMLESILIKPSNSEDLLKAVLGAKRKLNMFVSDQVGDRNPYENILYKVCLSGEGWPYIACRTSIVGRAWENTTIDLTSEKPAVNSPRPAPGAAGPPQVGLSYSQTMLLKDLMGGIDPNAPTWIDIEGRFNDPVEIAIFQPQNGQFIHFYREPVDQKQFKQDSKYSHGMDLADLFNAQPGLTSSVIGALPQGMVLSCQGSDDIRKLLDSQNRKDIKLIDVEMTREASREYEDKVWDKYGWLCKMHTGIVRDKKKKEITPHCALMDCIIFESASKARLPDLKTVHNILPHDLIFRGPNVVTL
Assay [4] can be described thus: Cytotoxicity counterscreen for inhibitors of SARS-CoV-2 cell entry (AID 1645845). Also: nearly all actives have a fitted effect of over 50% in size. Also: potency is read from the fitted curve at half-maximal effect. In short, it runs like this: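 HEK293-ACE2 cells (Expi293F stably expressing human ACE2) seeded overnight, then compound for 1 h plus 48 h at 37C. Viability as ATP content by luminescence; normalized to wells with cells and media-only wells.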
Assay [5] in a line: Primary qHTS to identify inhibitors of SARS-CoV-2 cell entry (AID 1645846). Also: nearly all actives have a fitted effect of over 45% in size. Also: potency is read from the fitted curve at half-maximal effect. Particulars: activity change, negative = inhibition: at 57.1 µM (top of the series) unless noted. In short, it runs like this:
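Using luciferase-reporting pseudoviruses carrying Wuhan-Hu-1 spike, the screen tracks entry into stably ACE2-expressing cells over 48 hr. Activity is expressed relative to spike particles versus particles lacking any fusion protein.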

Assay [6] is described as follows: Confirmatory qHTS to identify inhibitors of SARS-CoV-2 cell entry (AID 1645844). Also: potency is read from the fitted curve at half-maximal effect; nearly all actives have a fitted effect of over 45% in size. In short, it runs like this: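 HEK293-ACE2 cells were pretreated 1 h with compound, then infected with MLV-based pseudoparticles bearing C-terminally truncated Wuhan-Hu-1 spike for 48 h at 37C; luciferase luminescence normalized to spike PP and bald PP wells.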
Assay [7] deals with Alpha-galactosidase (Coffea arabica) (UniProt Q42656). The assay can be described thus: Counterscreen for Glucocerebrosidase Inhibitors: qHTS Assay for Coffee Bean alpha-Galactosidase at pH 4.5 (AID 957; active = well fitted curve in the direction sought with a large enough effect; an effect the other way counts as inactive or inconclusive;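 also: plate controls were enzyme alone for no effect and no enzyme for full effect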). An outline of the steps: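 Coffee bean alpha-galactosidase 2 nM, substrate 4-MU-alpha-Gal 80 uM, pH 4.5 citrate/Tween-20, 20 min RT. Cpd titration 0.7 nM–77 uM. Stop pH 10, fluorescence 365/440 nm; Hill-equation AC50.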
Sequence of Alpha-galactosidase (Coffea arabica) (Q42656 whole entry, looked up): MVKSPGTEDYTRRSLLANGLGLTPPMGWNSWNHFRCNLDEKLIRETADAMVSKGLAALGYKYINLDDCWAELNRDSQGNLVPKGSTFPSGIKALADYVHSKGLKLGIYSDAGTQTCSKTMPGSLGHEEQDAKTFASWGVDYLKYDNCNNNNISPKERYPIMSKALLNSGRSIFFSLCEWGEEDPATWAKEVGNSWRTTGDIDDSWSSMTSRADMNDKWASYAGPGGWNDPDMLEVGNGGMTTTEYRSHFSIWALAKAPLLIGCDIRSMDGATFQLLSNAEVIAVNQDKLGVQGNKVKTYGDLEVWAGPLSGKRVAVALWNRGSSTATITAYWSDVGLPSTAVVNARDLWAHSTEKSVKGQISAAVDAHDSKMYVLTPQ

The target is the same in assay [8]. The assay can be described thus: Counterscreen for Glucocerebrosidase Inhibitors: qHTS Assay for Coffee Bean alpha-Galactosidase at pH 5.9 (AID 998; active = well fitted curve in the direction sought with a large enough effect; an effect the other way counts as inactive or inconclusive;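 also: plate controls were uninhibited enzyme for no effect and no-enzyme basal signal for full effect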). An outline of the steps: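 Green coffee bean enzyme (2 nM) with 4-methylumbelliferyl alpha-D-galactopyranoside (80 uM) in 50 mM citric acid, 0.005% Tween-20, pH 5.9, 20 min at room temperature; compounds 0.7 nM–77 uM. Stopped at pH 10, fluorescence Ex365/Em440; Hill-fit AC50.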

The nature of assay [9]: Validation screen for inhibitors of Lassa infection (AID 463096). Also: % is scaled to controls: 0 for no effect and ±100 for the full control effect.
Assay [10] in a line: Inducers of the Endoplasmic Reticulum Stress Response (ERSR) in human glioma: Validation (AID 504836; active = well fitted curve in the direction sought with a large enough effect; an effect the other way counts as inactive or inconclusive; also: 0% is about no effect). An outline of the steps: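 Stably transfected U87-MG glioma cells carrying a GRP78-based luciferase sensor; 16 h compound incubation. Luminescence end-point read 10 min after Bright-Glo addition at room temperature.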
Assay [11] deals with Cytochrome P450 3A4 (Homo sapiens) (UniProt P08684). Briefly: qHTS Assay for Activators of Cytochrome P450 3A4 (AID 885; active = well fitted curve in the direction sought with a large enough effect; an effect the other way counts as inactive or inconclusive; also: nearly all actives have a fitted effect of over 65% in size). An outline of the steps: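 Quantitative HTS format: compounds preincubated with 20nM human CYP3A4 and Luciferin-PPXE substrate at KM, reaction started by NADPH regeneration, stopped after 60 min, luciferase luminescence read 20 min later.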
Sequence of Cytochrome P450 3A4 (Homo sapiens) (P08684 whole entry, looked up): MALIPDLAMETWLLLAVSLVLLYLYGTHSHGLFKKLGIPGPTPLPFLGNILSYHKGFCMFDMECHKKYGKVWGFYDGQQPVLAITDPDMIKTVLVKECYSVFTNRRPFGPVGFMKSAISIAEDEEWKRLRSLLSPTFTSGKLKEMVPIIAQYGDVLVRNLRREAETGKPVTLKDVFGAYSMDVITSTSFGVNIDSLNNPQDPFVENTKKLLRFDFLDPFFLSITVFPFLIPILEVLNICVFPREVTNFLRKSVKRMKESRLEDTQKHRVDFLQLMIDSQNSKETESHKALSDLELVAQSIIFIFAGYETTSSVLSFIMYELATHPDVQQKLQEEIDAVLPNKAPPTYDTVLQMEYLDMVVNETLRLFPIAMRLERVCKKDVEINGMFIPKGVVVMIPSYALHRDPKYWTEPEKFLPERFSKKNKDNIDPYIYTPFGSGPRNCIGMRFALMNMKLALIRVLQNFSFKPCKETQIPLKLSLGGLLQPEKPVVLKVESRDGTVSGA
Assay [12] in a line: S16 Schwann cell PMP22 intronic element firefly luciferase assay (AID 624032; active = well fitted curve in the direction sought with a large enough effect; an effect the other way counts as inactive or inconclusive; also: potency is read from the fitted curve at half-maximal effect; nearly all actives have a fitted effect of over 30% in size). In short, it runs like this: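 Rat S16 Schwann cells stably carrying firefly luciferase driven by a PMP22 intronic element, in 10% FBS, treated 24 h at 37 C. ONE-Glo luminescence normalized to PTC124 control and DMSO (0%); curves classed by r2, magnitude and activity.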
A short description of assay [13]: Primary qHTS for Huh7 cytotoxicity: counterscreen for inhibitors of MERS-S pseudotyped particle cell entry (AID 1479147). The note with it: outcome: dose series up to 57.1 µM unless noted.
The nature of assay [14]: Primary qHTS for inhibitors of MERS-S pseudo-typed particle cell entry (AID 1479149). Also: % is scaled to controls: 0 for no effect and ±100 for the full control effect; nearly all actives have a fitted effect of over 60% in size.
A short description of assay [15]: Primary qHTS for Vero E6 cytotoxicity: counterscreen for inhibitors of SARS-S pseudo-typed particle cell entry (AID 1479150). The note with it: outcome: dose series up to 57.1 µM unless noted.

Regarding `CC(C)=CC[C@@H](O)C1=CC(=O)c2c(O)ccc(O)c2C1=O`, the Potency entry in assay [1], in assay [2], in assay [3], in assay [4] and in assay [5] was “inactive” in each case.

`Cc1cccc(-c2[nH]c(C(C)(C)C)nc2-c2ccc3c(c2)OCO3)n1`: the Potency in assay [1] was 10.9 µM (active); in [2], 7.69 µM (active); in assay [3], 7.69 µM (active); in assay [4], 17.8 µM (active).

With `N[C@@]1(C(=O)O)CS(=O)(=O)[C@H]2[C@H](C(=O)O)[C@H]21`, the Potency entry in [1], in assay [3] and in assay [5] was “inactive” throughout. Moreover, the Potency in assay [2] was 19.3 µM (active).

As for `O=C(CCCCCCNC(=O)c1cnc(N(c2ccccc2)c2ccccc2)nc1)NO`, the Potency entry in assay [1], in [3] and in assay [5] was “inactive” in each case. The Potency in assay [2] was 30.6 µM (active).

For `COc1ccc(Nc2cc(-c3cnc(N)nc3)nc(N3CCOCC3)n2)cn1`, the Potency in [1] was 12.2 µM (active); in [2] it was 3.85 µM (active); in assay [6], 0.341 µM (active).

On to `COc1cc(O)c2c(c1)C1OC1C[C@H](O)[C@H](O)C(=O)C=CC[C@H](C)OC2=O` (some centres not stated), for which the Potency was 34.3 µM (active) in assay [1], 38.5 µM (active) in assay [2], 34.3 µM (active) in assay [3] and 35.5 µM (active) in assay [5].

For the molecule `Cn1cc(C[C@@H](N)C(=O)O)c2ccccc21`, the Potency entry in assay [1] and in [2] was “inactive” in each case. In addition, the outcome in assay [4] is “inactive [at 11.3 µM]”. In assay [5], the activity change, negative = inhibition is -6.52% [at 11.3 µM].

As for `O=c1[nH]c2cc(Cl)c(Cl)cc2[nH]c1=O`, the molecule was classed as inactive in assay [7] and in [8]. The Potency result in assay [9], in assay [1], in [2] and in assay [3] was “inactive” in each case.

As to `O=C1c2ccccc2-c2n[nH]c3cccc1c23`, the call in [7], in [8] and in [10] was inactive. The Potency entry in assay [1], in assay [3] and in assay [4] was “inactive” in each case. Besides, the Potency in [2] is 30.6 µM (active).

As for `C[C@@H](NCc1cc2ccccc2[nH]1)c1cccc2ccccc12`, the Potency result in assay [1], in [2] and in assay [3] was “inactive” each time. Moreover, the Potency in assay [4] is 31.6 µM (active).

For the molecule `COc1cc2c(cc1-c1c(C)noc1C)ncc1[nH]c(=O)n([C@H](C)c3ccccn3)c12`, the Potency in [1] was 13.7 µM (active); in assay [2], 17.2 µM (active); in [3], 9.68 µM (active). The Potency result in [4] was “inactive”. In assay [5], the activity change, negative = inhibition is -29%.

For `COC(=O)Nc1ccc(-c2nc(N3CCOCC3)c3cnn(C4CCN(Cc5cccnc5)CC4)c3n2)cc1`, the Potency in assay [1] was 0.109 µM (active); in [2], 0.153 µM (active); in assay [6], 5.41 µM (active); in [5] it was 6.31 µM (active).

Consider `CCC(C(=O)O)C1CCC(C)C(C(C)C(O)C(C)C(=O)C(CC)C2OC3(C=CC(O)[C@@]4(CC[C@](C)(C5CC[C@@](O)(CC)C(C)O5)O4)O3)C(C)CC2C)O1` (some centres not stated), for which the Potency entry in assay [11] and in assay [4] was “inactive” throughout. For the same molecule, the Potency in assay [12] is 0.361 µM (active); in [1] it was 3.43 µM (active); in assay [2], 4.85 µM (active); in [3], 0.968 µM (active).

For `C[S+](C)CCC(N)C(=O)O` (configuration not stated), the Potency entry in [1], in assay [2], in assay [14] and in [4] was “inactive” throughout. Also, the molecule was classed as inactive in assay [13] and in [15]. Moreover, in assay [5], the activity change, negative = inhibition was -29.8%.
